Data on 40 molecules can be found in PubChem BioAssay (Tox21).

Structures are written as SMILES. “And” between values parts separate entries of the source, which are not always exact repeats. Equal values may be shown once. Results filed as inconclusive are left out. Unmarked numbers belong to inactive results. The source made the active and inactive calls. The call rests on the fitted dose curve; in most records, active means well fitted cell-killing curve with a large enough effect in the repeat runs; inconclusive means weak or mixed curves, or effect the other way; inactive means flat fitted curve, though single readings scatter.
On the % scale 0 is the no-effect control and ±100 the full control effect; potency means the concentration at half of the fitted maximal effect.

The assay in a line: qHTS RealTime-Glo MT Cell Viability Assay in HEK293 cells - 40 hour (AID 1224874). Further: nearly all actives have a fitted effect of over 50% in size. To be noted: RealTime-Glo luminescence; max response: active compounds read low. The source says: U.S. Tox21 Program National Center for Advancing Translational Sciences [NCATS] NIH Chemical Genomics Center [NCGC] U.S. Environmental Protection Agency [EPA] National Institutes of Environmental Health Sciences [NIEHS] National Toxicology Program [NTP] U.S. Food and Drug Administration [FDA] Tox21 Assay Overview: Measure of cell viability is critical in the cell-base assay. Analysis of cell viability is necessary for the characterization of cell responses to cytotoxic drugs and environmental stress. A RealTime-Glo MT Cell Viability Assay to monitor cell viability in real time of continues cell culture during 40 hours of compound treatment was used to screen Tox21 10K library compounds in Hek293 cells. The RealTime-Glo MT Cell Viability Assay is a nonlytic, homogeneous, bioluminescent method to measure cell viability in real time using a simple, plate-based method. The assay involves adding NanoLuc luciferase and a cell-permeant prosubstrate to cells in culture. Viable cells reduce the proprietary prosubstrate to generate a substrate for NanoLuc luciferase. This substrate diffuses from cells into the surrounding culture medium, where it is rapidly used by the NanoLuc Enzyme to produce a luminescent signal. The signal correlates with the number of viable cells, making the assay well suited for cytotoxicity studies.
Tox21 Assay Protocol Summary: The mixture of Hek293 cell suspension and reagents were dispensed at 600cells/6 ul/well in 1536-well tissue culture treated black solid bottom plates using a Multidrop dispenser. After the assay plates were incubated at a 37 C/5% CO2 incubator for 5 hours, 23 nL of compounds dissolved in DMSO, positive and negative controls was transferred to the assay plate by a pintool work station. The plates were incubated at 37 C for 40 hours. The luminescence intensity were measured at 0h, 8h, 16h, 24h, 32h and 40h time points using ViewLux plate reader during compound treatment.
In general terms: Quantitative high-throughput screening tests each substance at several concentrations.
Turning to `COc1ccc(-c2ccc3cc(C(=O)O)ccc3c2)cc1C12CC3CC(CC(C3)C1)C2`, the Potency was 4.77 µM (active).

As for `CCc1cc(SCc2sc(-c3ccc(C(F)(F)F)cc3)nc2CN2CCN(c3ccc(OC)cc3)CC2)ccc1OCC(=O)O`, the Potency is 19.5 µM (active).

As to `CCCCCCCCCOC(=O)c1ccc(O)cc1`, the Potency was 38.3 µM (active).

In the case of `CC1(C)CCC(C)(C)c2cc(C(=O)Nc3ccc(C(=O)O)cc3)ccc21`, the max response was -14.6%.

On to `CCC(Cl)C(Cl)C(Cl)CC(Cl)C(Cl)C(C)Cl` (stereo not given), for which the max response was -19.8%.

As for `CCCCCCCCCCCC[N+](C)(C)CCCCCCCCCCCC`, the Potency is 3.89 µM (active).

Turning to `O=CC=C(c1ccccc1)c1ccccc1`, the Potency is 17.5 µM (active).

Turning to `O=C(O)c1cc(O)c2c(c1)C(=O)c1cccc(O)c1C2=O`, the max response is -10.8%.

Turning to `C=CC(=O)OCCn1c(=O)n(CCOC(=O)C=C)c(=O)n(CCOC(=O)C=C)c1=O`, the Potency was 11 µM (active).

On to `O=C(Nc1cccc(C(F)(F)F)c1)c1cc(Br)cc(Br)c1O`, for which the Potency was 3.89 µM (active).

Take `Cc1cccc(S(=O)(=O)O)c1C`: the max response was -3.36%.

Turning to `CCOc1ccc2nc3cc(N)ccc3c(N)c2c1`, the Potency was 13.4 µM (active).

Regarding `CCN(C(=O)c1cc(C)cc(OC[C@H](C)Nc2ccncc2)c1)C(C)C`, the max response was -9.99%.

Turning to `CC[C@H](c1ccc(O)cc1)[C@@H](CC)c1ccc(O)cc1`, the Potency is 24.5 µM (active).

Regarding `Nc1ccc2c3c(cccc13)-c1ccccc1-2`, the Potency is 27.8 µM (active).

As to `C[C@]12CCC(=O)C=C1CC[C@@H]1[C@@H]2[C@@H](O)C[C@@]2(C)[C@H]1CC[C@]2(O)C(=O)COC(=O)CCC(=O)O`, the max response is -8.8%.

`Cc1oc(-c2ccccc2)nc1CCC(=O)c1ccc(CC2SC(=O)NC2=O)cc1` (stereo not given): the max response is -22.3%.

Take `On1ccccc1=S`: the Potency is 3.85 µM (active).

`Cc1cccc(N(C)C(=S)Oc2ccc3c(c2)C2CCC3C2)c1` (stereo not given): the max response was -13.2%.

On to `O=c1c(-c2ccccc2)c1-c1ccccc1`, for which the Potency is 10.7 µM (active).

On to `CCC(CN)=C(c1ccccc1)c1ccccc1`, for which the max response is -19.1%.

Regarding `CCCCCCCCOC(=O)c1ccc(O)cc1`, the Potency was 27.4 µM (active).

Take `CC(NN)c1ccccc1` (stereo not given): the max response is 2.41%.

On to `O=C(c1ccc(F)cc1)C1CCN(CCn2c(=O)[nH]c3ccccc3c2=O)CC1`, for which the Potency was 9.52 µM (active).

For the molecule `Cc1cc(CCN2CCN(c3nsc4ccccc34)CC2)cc2c1NC(=O)CC2(C)C`, the Potency is 6.92 µM (active).

Consider `O=C(Nc1cccc(Cl)c1)OCC#CCCl`, for which the Potency was 49 µM (active).

Consider `NC(=O)C1(N2CCCCC2)CCN(CCCN2c3ccccc3CCc3ccc(Cl)cc32)CC1`, for which the Potency is 21.3 µM (active).

In the case of `C/C=C1/C(=O)C[C@H]2[C@@H]3CCC4=CC(=O)CC[C@]4(C)[C@H]3CC[C@]12C`, the Potency was 48.8 µM (active).

As for `CCN(CC)CCNC(=O)c1c(C)[nH]c(/C=C2\C(=O)Nc3ccc(F)cc32)c1C`, the Potency is 8.49 µM (active).

As to `COc1cc(-c2ccc(N=C=O)c(OC)c2)ccc1N=C=O`, the max response was -10%.

Turning to `CCC(C)Nc1ccc(NC(C)CC)cc1` (stereo not given), the Potency is 3.97 µM (active).

Regarding `CCN1/C(=C/C=C/c2sc3ccccc3[n+]2CC)Sc2ccccc21`, the Potency was 0.0585 µM (active).

On to `CCCC1O[C@@H]2C[C@H]3[C@@H]4CCC5=CC(=O)C=C[C@]5(C)[C@H]4[C@@H](O)C[C@]3(C)[C@]2(C(=O)CO)O1` (stereo not given in full), for which the Potency was 24.6 µM (active) and 43.6 µM (active).

On to `Cc1c(C)c2c(c(C)c1O)CCC(C)(COc1ccc(CC3SC(=O)NC3=O)cc1)O2` (stereo not given), for which the Potency was 43.6 µM (active).

As for `CCCCC(CC)CN=C(N)NC(N)=NCCCCCCN=C(N)NC(N)=NCC(CC)CCCC` (stereo not given), the Potency is 4.25 µM (active).

Turning to `O=C(OCC(COC(=O)c1ccccc1)(COC(=O)c1ccccc1)COC(=O)c1ccccc1)c1ccccc1`, the Potency was 48.9 µM (active).

As for `CCCN(CCC)c1c([N+](=O)[O-])cc(C(F)(F)F)c(N)c1[N+](=O)[O-]`, the Potency is 19.4 µM (active).

As to `CCCCCOC(=O)CCCC`, the max response is -0.909%.

In the case of `CC1=NC(C)OC1C` (stereo not given), the max response was 0.967%.

Regarding `CCCCc1oc2ccc(NS(C)(=O)=O)cc2c1C(=O)c1ccc(OCCCN(CCCC)CCCC)cc1`, the Potency is 8.49 µM (active).
